High-throughput results (PubChem BioAssay)
Only some compounds are listed: those with a hit (about 3.7% of all), similar ones and a draw of the others.
BoNT F protease – BoNT/F light chain protease inhibitors, primary screen, biochemical, flow cytometry, MLPCN library; Botulinum neurotoxin type F light chain protease (Clostridium botulinum); Multiplex microsphere protease cleavage assay; inhibition, % at 10 µM; 360,000 compounds, 0.22% hits; AID 588497, 2011; in the data active = inhibition above about 35%, passing the limit was not always enough; inconclusive = no clear call, values can overlap the other calls
BJeLR viability – MLPCN primary cell-based screen for lethality selective to Ras in HRASV12 cells | BJeLR (HRASV12) viability, CellTiter-Glo ATP luminescence, 48 h | inhibition, % (test concentration not listed) | 300,000 compounds, 0.17% hits | AID 1554, 2009; in the data active = inhibition above about 50%; inconclusive = no clear call, values can overlap the other calls
BH1578 lux ind – inducers of Vibrio cholerae quorum light production without autoinducers, primary screen, BH1578 luxS cqsA deficient, single point | V. cholerae BH1578 lux reporter, luminescence, 6 h | activation, % at 18.7 µM | 350,000 compounds, 0.16% hits | AID 588436, 2011; in the data active = activation mostly above about 9.7%, no sharp cut-off; inconclusive = no clear call, values can overlap the other calls; inactive = mostly below about 3.7%
BoNT-A LC inh2 – BoNT/A light chain protease inhibitors, primary screen, biochemical, flow cytometry, MLPCN library. Botulinum neurotoxin type A light chain protease (Clostridium botulinum A str. ATCC 3502). 360,000 compounds, 0.17% hits. inhibition, % at 10 µM. multiplex microsphere protease substrate cleavage
Bead autofluor – counter-screen for toxin protease inhibitors: compound fluorescence | 360,000 compounds, 3.1% hits | AID 624483 | fluorescence intensity (test concentration not listed) | compound autofluorescence counterscreen, microsphere flow cytometry; active compounds read high; in the data active = fluorescence intensity above about 16000; inconclusive = no clear call, values can overlap the other calls
Anthrax LF prot – Bacillus anthracis LF protease inhibitors, primary screen, biochemical, multiplex microsphere, MLPCN library | Lethal factor (Bacillus anthracis), P15917 | inhibition, % at 10 µM | multiplex microsphere protease cleavage assay | 360,000 compounds, 0.12% hits
Target sequence (P15917 whole entry, looked up): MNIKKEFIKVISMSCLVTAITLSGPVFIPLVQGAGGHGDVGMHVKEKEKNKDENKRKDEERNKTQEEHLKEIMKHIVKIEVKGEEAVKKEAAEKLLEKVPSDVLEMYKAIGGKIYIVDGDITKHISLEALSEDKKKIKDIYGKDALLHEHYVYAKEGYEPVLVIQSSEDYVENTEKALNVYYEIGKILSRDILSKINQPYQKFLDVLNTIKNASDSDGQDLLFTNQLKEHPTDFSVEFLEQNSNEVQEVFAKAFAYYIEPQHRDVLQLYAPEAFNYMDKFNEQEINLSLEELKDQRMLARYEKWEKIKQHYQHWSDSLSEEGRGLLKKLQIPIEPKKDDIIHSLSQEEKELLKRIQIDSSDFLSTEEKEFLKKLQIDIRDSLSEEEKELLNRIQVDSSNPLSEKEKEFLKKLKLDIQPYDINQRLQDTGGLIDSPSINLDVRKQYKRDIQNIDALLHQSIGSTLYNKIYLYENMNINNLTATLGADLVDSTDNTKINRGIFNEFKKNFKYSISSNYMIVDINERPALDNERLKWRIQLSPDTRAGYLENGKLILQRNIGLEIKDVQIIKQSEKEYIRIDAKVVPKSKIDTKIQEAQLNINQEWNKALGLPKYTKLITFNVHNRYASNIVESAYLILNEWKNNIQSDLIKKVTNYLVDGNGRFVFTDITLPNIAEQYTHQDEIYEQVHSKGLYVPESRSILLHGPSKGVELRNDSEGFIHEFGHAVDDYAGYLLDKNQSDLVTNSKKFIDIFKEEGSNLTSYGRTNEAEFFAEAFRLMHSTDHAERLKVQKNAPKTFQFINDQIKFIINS
Each line names hits and unclear results; the compound was inactive in the other large screens. Cut-off read from the data, not from the text of the source, unless noted: active = inhibition above about 30%; inconclusive = no clear call, values can overlap the other calls; inactive = below that.

COc1cc([C@@H]2c3cc4c(cc3[C@@H](OC)[C@H]3COC(=O)[C@H]23)OCO4)cc(OC)c1O	none
CCc1c(C)n2nc(C)cc2[nH]c1=O	Bead autofluor 22318
Cc1cc(=O)oc2cc(OCC3CC(c4ccc(Br)cc4)=NO3)ccc12 (configuration not stated)	Bead autofluor 19620
CCOc1ccc(NC(=O)NCCCSC2CCCCC2)cc1	Bead autofluor 22514
Cc1ccc(OCCSc2nnc(-c3cccs3)n2C)cc1	BoNT-A LC inh2 inconclusive, Bead autofluor 20327
NCCc1c[nH]c2ccccc12	none (no result: BJeLR viability)
CN=C1SC(CC(=O)Nc2ccc(N3CCOCC3)cc2)C(=O)N1C (configuration not stated)	BoNT-A LC inh2 inconclusive, Bead autofluor 25216
CSc1ccccc1NC(=O)c1cnccn1	BoNT-A LC inh2 inconclusive, Bead autofluor 16758
CCOc1ccccc1N=Nc1c(C)[nH]n(C(N)=S)c1=O	BoNT F protease 56
CCCCN(c1ccccc1)S(=O)(=O)c1cccc(C(=O)O)c1	none
CCN(CC)c1ccc(/C=N/NC(=O)c2ccco2)c(O)c1	BJeLR viability 58 (no result: BoNT F protease, BoNT-A LC inh2, Bead autofluor, Anthrax LF prot)
NC(=O)c1cccn1Cc1ccccc1Cl	Bead autofluor 22851
O=C(CNC(=O)Cc1ccccc1)NCC(=O)OCc1ccc(C(=O)c2ccccc2)cc1	Bead autofluor 16310
O=C(Nc1nnc(-c2ccc(F)cc2)o1)c1ccc(S(=O)(=O)N2CCOCC2)cc1	BH1578 lux ind 25
COc1ccc2cc(C#CC3=CC(=O)C[C@H](c4ccc(F)cc4)C3)ccc2c1	none (no result: BJeLR viability)
COCCCNC(=O)c1ccc2c(c1)CCN2S(C)(=O)=O	Bead autofluor 22130
CCN(CC)c1ccc(/C=C(/C#N)c2nc3ccc(C)cc3[nH]2)c(OC(C)C)c1	BoNT F protease 64.2, Bead autofluor 27707
CCN(CC(=O)Nc1c(F)cccc1F)C(=O)c1ccc(C(F)(F)F)cc1	none
Cc1cc(Cl)ccc1NC(=O)Nc1c(C)n(-c2ccccc2)c(=O)n1C	Bead autofluor 22798
CCOc1cc(NS(=O)(=O)c2ccc(NC(C)=O)cc2)c(OCC)cc1NC(=O)C(C)C	Bead autofluor 20625
c1ccc(CSc2nnc(Cc3ccccc3)o2)cc1	none
CCOCc1nc(N)nc(N)c1-c1cccc(Cl)c1	none (no result: BJeLR viability)
Cc1ccc(F)c(S(=O)(=O)NC(=O)C2(C)CCN2C(=O)Cc2cc(F)ccc2F)c1 (configuration not stated)	none (no result: BJeLR viability)
CCOC(=O)c1c(C)[nH]c(C(=O)CN2CCOCC2)c1C	Bead autofluor 23350
O=C(CSc1nc2ccccc2[nH]1)NCCCn1ccnc1	Bead autofluor 16490
Cc1ccc(-n2nnnc2SCc2nnc(-c3ccccc3Br)o2)cc1	none
CN(CC(=O)Nc1nc2ccccc2s1)S(=O)(=O)c1ccc(Br)cc1	Bead autofluor 21220
COc1ccc(CNc2cc(C)nc3ncnn23)c(OC)c1	Bead autofluor 22962
CC1(C)OC(=O)C(=CNc2cccc(O)c2)C(=O)O1	none
CC1=C(C(=O)N2CCCCCC2)CC(CC(=O)NCCc2ccccn2)C(=O)N1CCCN1CCCC1=O (configuration not stated)	none (no result: BJeLR viability, BH1578 lux ind)
CCOc1ccc(Br)cc1S(=O)(=O)N1CC(C)OC(C)C1 (configuration not stated)	none
Cc1ccc(NC(=O)Nc2nnc(-c3ccncc3)s2)cc1C	none
CCOC(=O)Cc1csc(NC(=O)CSc2nnc(-c3ccc(NS(=O)(=O)CC)cc3)o2)n1	Bead autofluor 21681
CCc1c(C)sc(NC(=O)c2cc(-c3ccco3)on2)c1C#N	Bead autofluor 23332
O=C(COC(=O)Cc1c[nH]c2ccccc12)Nc1cccc(Br)c1	none (no result: BJeLR viability)
CCn1c(NCc2ccco2)nc2c1c(=O)n(C)c(=O)n2C	Bead autofluor 21102
Cc1c(NS(C)(=O)=O)c(=O)n(-c2ccccc2)n1C	none
CCOc1ccc(NC(=O)CSc2nc3[nH]ncc3c(=O)n2-c2ccccc2OC)cc1	none
COc1ccc(C2c3c(oc4ccccc4c3=O)C(=O)N2Cc2ccncc2)cc1OC (configuration not stated)	none (no result: BoNT F protease, BH1578 lux ind, BoNT-A LC inh2, Bead autofluor, Anthrax LF prot)
CC1C(=O)N(Cc2cn(Cc3ccco3)nn2)CCS(=O)(=O)N1Cc1ccc(-c2cccc(N(C)C)c2)cc1 (configuration not stated)	none (no result: BJeLR viability)
COc1ccccc1CC(=O)Nc1cc2oc3ccccc3c2cc1OC	BoNT F protease 34
O=C(CNC(=O)c1n[nH]c2ccccc12)Nc1ccc(F)c(F)c1F	none (no result: BJeLR viability)
O=C(NC1CCCC1)c1cnn2c(C(F)(F)F)cc(-c3ccc4c(c3)OCO4)nc12	none
COC(=O)c1ccc(-n2cncn2)c(F)c1	BoNT-A LC inh2 inconclusive, Bead autofluor 23526
CC1ON=C(c2cccc3ccccc23)N(C)C1=O (configuration not stated)	none (no result: BJeLR viability)
CCN(c1cccc(C)c1)S(=O)(=O)c1ccc2[nH]c(=O)c(=O)[nH]c2c1	Bead autofluor 21312
Cc1cc2nc(/C=C/c3nc4cc(C)c(C)cc4[nH]3)[nH]c2cc1C	none
CN(CCc1ccccc1)c1cc2c(c3c1ccn3C)C1CCC2C1 (configuration not stated)	none (no result: BJeLR viability, BH1578 lux ind)
Cc1ccc(NC(=O)N/C=C/c2ccco2)c(C)c1	none
CC(C)NCCOCCSc1ccc(Cl)cc1	none
COC(=O)C1=C(C)NC(=O)C1(NS(=O)(=O)c1ccc(NC(C)=O)cc1)C(F)(F)F (configuration not stated)	Bead autofluor 19985
CCCCNCCOCCSc1ccc(Cl)cc1	Bead autofluor 21188
CCCCNC(=O)COC(=O)c1ccc(NC(C)=O)cc1	none
CCCCOc1ccc(-n2nc(C)cc2C)nn1	none
CCOc1ccccc1NC(=O)C1CCCCN1S(=O)(=O)c1ccccc1 (configuration not stated)	none (no result: BJeLR viability)
Cc1cc(Nc2ncc(Cl)cc2Cl)n(-c2ccccc2)n1	none
COc1ccc(Nc2nc3ccccc3nc2NS(=O)(=O)c2cccs2)c(OC)c1	none
COc1ccc(/C=N/Nc2nc3ccccc3[nH]2)cc1OC	none
COc1cc2c(cc1NC(=O)C(C)N1CCN(S(=O)(=O)c3ccc(C)c(C)c3)CC1)oc1ccccc12 (configuration not stated)	Bead autofluor 16646
CCCNC(=O)C1(C)CCCN(C(=O)c2ccc3snnc3c2)C1 (configuration not stated)	none (no result: BJeLR viability)
CCn1c(C)nc2cc(-c3nc4n(n3)Cc3ccccc3-4)ccc21	BJeLR viability 62.8
